Data published in PubChem BioAssay (Tox21).
Results filed as inconclusive are left out. Activity calls are given as the source filed them. The call rests on the fitted dose curve; in most records, active means well fitted activation curve with a large enough effect in the signal ratio in the repeat runs, with a control signal flat (not every such curve was filed as active); inconclusive means weak or mixed curves; inactive means flat fitted curve, though single readings scatter; the % refers to the signal ratio.

experiment: qHTS assay for small molecule activators of the heat shock response signaling pathway (AID 743210); conditions: HeLa HSE-bla reporter, beta-lactamase ratio, 5 h; series mostly up to 62.6 µM; activation: at the top concentration
From the text: U.S. Tox21 Program National Center for Advancing Translational Sciences [NCATS] NIH Chemical Genomics Center [NCGC] U.S. Environmental Protection Agency [EPA] National Institutes of Environmental Health Sciences [NIEHS] National Toxicology Program [NTP] U.S. Food and Drug Administration [FDA] Tox21 Assay Overview: Various chemicals, environmental and physiological stress conditions may lead to the activation of heat shock response/ unfolded protein response (HSR/UPR). There are three heat shock transcription factors (HSFs) (HSF-1, -2, and -4) mediating transcriptional regulation of the human HSR. To identify the compounds that activate HSR signaling, HSE-bla HeLa cell line (Invitrogen, Carlsbad, CA, USA) containing a beta-lactamase reporter gene under the control of the heat shock response elements was used to screen the Tox21 10K compound library.
Tox21 Assay Protocol Summary: The CellSensor HSE-bla HeLa cells (Invitrogen, Carlsbad, CA, USA) were dispensed at 1500 cells/6uL/well into 1536-well black wall/clear bottom plates using a Multidrop combi (Thermo Fisher Scientific, Waltham, MA) dispenser. After the assay plates were incubated at 37 C and 5% CO2 overnight, 23 nL of compounds dissolved in DMSO, positive controls or DMSO only was transferred to the assay plate by a Pintool station (Kalypsys, San Diego, CA). The plates were incubated at 37 C for 5 h. After 1 uL of LiveBLAzerTM B/G FRET substrate was added using a Flying Reagent Dispenser (Beckman Coulter, Indianapolis, IN, USA), the plates were incubated at room temperature for 2.5 h, and fluorescence intensity was measured by an Envision plate reader (PerkinElmer, Shelton, CT).
On the % scale 0 is the no-effect control and ±100 the full control effect.

| Structure (SMILES) | activation |
| --- | --- |
| CC1(C)SC(C)(C)SC(C)(C)S1 | 0.672% (inactive) |
| CC(C)(C)N(CCO)CCO | 0.391% [at 81.1 µM] (inactive) |
| CNC(=O)c1c(I)c(NC(=O)CCCCC(=O)Nc2c(I)c(C(=O)O)c(I)c(C(=O)NC)c2I)c(I)c(C(=O)O)c1I | -0.3% (inactive) |
| C=C(C)C(=O)OCCC(C)OC(=O)C(=C)C (stereo not given) | -0.48% (inactive) |
| CCC(=O)Nc1cccc(N)c1 | -1.56% (inactive) |
| CCC(C)OC(=O)N1CCCCC1CCO (stereo not given) | -0.0551% (inactive) |
| c1ccc2cnncc2c1 | 0.36% (inactive) |
| NCC[C@H](O)C(=O)N[C@@H]1C[C@H](N)[C@@H](O[C@H]2O[C@H](CN)[C@@H](O)[C@H](O)[C@H]2O)[C@H](O)[C@H]1O[C@H]1O[C@H](CO)[C@@H](O)[C@H](N)[C@H]1O | 0.848% [at 0.55 µM] (inactive) |
| C=C(C)[C@@H]1CCC2=CC(=O)C[C@@H](C)[C@]2(C)C1 | -1.43% (inactive) |
| NS(=O)(=O)c1cc(C2(O)NC(=O)c3ccccc32)ccc1Cl (stereo not given) | -1.14% (inactive) |
| OC/C=C/c1ccccc1 | -1.71% [at 81.1 µM] (inactive) |
| CCN1CCN(c2cc3c(cc2F)c(=O)c(C(=O)O)cn3C2CC2)CC1 | 0.15% (inactive) |
| COC(=O)CCCCCCCCC(=O)OC | -0.0987% [at 81.1 µM] (inactive) |
| CCCCC=O | -0.579% (inactive) |
| COC(=O)C1=C(C)NC(C)=C(C(=O)OCC(C)=O)C1c1ccccc1[N+](=O)[O-] (stereo not given) | -2.07% (inactive) |
| Cc1nccn1CC1CCc2c(c3ccccc3n2C)C1=O (stereo not given) | -1.12% (inactive) |
| CCCCc1ccc2cccc(S(=O)(=O)O)c2c1 | 0.286% (inactive) |
| Cc1ccc(N)cc1[N+](=O)[O-] | -0.0496% [at 81.1 µM] (inactive) |
| Cc1cc(C)c(NC(=O)CN(CC(=O)O)CC(=O)O)c(C)c1Br | -1.25% (inactive) |
| COc1cc(C(=O)N2CCOCC2)cc(OC)c1OC | 0.134% (inactive) |

| Structure (SMILES) | activation |
| --- | --- |
| Nc1nc(F)nc2c1ncn2[C@@H]1O[C@H](CO)[C@@H](O)[C@@H]1O | -1.06% (inactive) |
| CCc1cc(S(=O)(=O)O)c2cc(C(C)C)cccc1-2 | -0.235% (inactive) |
| C1=C\CC/C=C\CC/C=C\CC/1 | -0.632% (inactive) |
| CCOC(=O)Nc1ccc2c(c1)N(C(=O)CCN1CCOCC1)c1ccccc1S2 | 2.35% (inactive) |
| CCCCCCCCCCCl | -0.372% [at 81.1 µM] (inactive) |
| CC(=O)OC(C)(C)C | -1.67% (inactive) |
| OCC(O)[C@@H](O)[C@H](O)[C@H](O)CO[C@H]1O[C@H](CO)[C@@H](O)[C@H](O)[C@H]1O (stereo not given in full) | 0.223% (inactive) |
| Nc1nc2c(ncn2CCC(CO)CO)c(=O)[nH]1 | -0.289% (inactive) |
| CC(C)(O)c1ccccc1 | 0.796% (inactive) |
| NC(CS)C(=O)O (stereo not given) | -2.28% (inactive) |
| O=C(O)c1ccc[n+]([O-])c1 | -0.0774% (inactive) |
| CC(C)COC(=O)c1ccccc1O | -0.535% (inactive) |
| C1CCCCCCCCCCC1 | -1.61% [at 29.1 µM] (inactive) |
| CC(C)=CC(=O)O | -2.18% (inactive) |
| C=CCSCC1Nc2cc(Cl)c(S(N)(=O)=O)cc2S(=O)(=O)N1 (stereo not given) | 0.582% (inactive) |
| C=C[Si](OC)(OC)OC | -0.194% (inactive) |
| CCOC(=O)[C@H](CCc1ccccc1)N[C@@H](C)C(=O)N1CCC[C@H]1C(=O)O | -0.025% (inactive) |
| N#CCN(CC#N)CCN(CC#N)CC#N | -0.021% (inactive) |
| CN(C)N=Nc1ccccc1 | -0.886% (inactive) |
| O=C(CCOCCOCCOCCOCCC(=O)Nc1c(I)cc(I)c(C(=O)O)c1I)Nc1c(I)cc(I)c(C(=O)O)c1I | -0.655% (inactive) |
